Results on 53 compounds are retold here after PubChem BioAssay AID602393 (Broad Institute, 2012).

Structures are written as SMILES. In all, about 350,000 compounds went through this assay and about 7,000 (2%) were called active. Shown is part of a subset that was picked to be rich in actives. A number with no mark means an inactive call. Rule as the data show it: active = activation above about 40%; inconclusive = no clear call, values can overlap the other calls; inactive = below that.

This test in a line: raisers of Bmi1 knock-in reporter signal – mouse ES cells, Bmi1 luciferase knock-in, single point, esBAF inhibitor project, primary screen (AID 602393).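 Also: 0% = median of the plate's neutral control wells and 100% = double that signal; a rise in the Bmi1 reporter signal indicates esBAF inhibition.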 The conditions noted are these: 24 h, at 12.5 µM, active compounds read high, 100% = twice the neutral-well signal.
With `COc1ccc(/C=C2/C(=O)N(c3ccccc3)N=C2C)c(OC)c1`, the reporter increase is -1.3%.
Take `Cc1ccc(/C=N/NC(=O)c2sccc2OCc2ccc(F)cc2)cc1`: the reporter increase was 53.7% (active).
Then `C[C@@H]1CCCCO[C@H](CN(C)C)[C@H](C)CN([C@@H](C)CO)C(=O)c2cc(NS(=O)(=O)c3ccccc3)ccc2O1`, with -0.305%; and `CCn1c(Cc2cccs2)nnc1SCC(=O)c1ccc(C)cc1`, with 25.1%.
For `Cc1ccc(SCC(=O)c2cc(C)c(OC(=S)N(C)C)c(C)c2)cc1` the value was 45.8% (active); for `O=C(C[C@@H]1CC[C@@H](NC(=O)c2cccnc2)[C@H](CO)O1)NCCN1CCCCC1`, -6.27%.
Then `CCn1nccc1C(=O)Nc1ccc(Cl)c(Cl)c1`, with 61.9% (active).
As for `C[C@H](CO)N1C[C@H](C)[C@@H](CN(C)C(=O)Nc2ccc3c(c2)OCO3)OCCCC[C@H](C)Oc2ccc(NC(=O)Nc3ccc(F)cc3)cc2C1=O`, the reporter increase was 4.31%.
Then `C[C@H]1CCCCO[C@@H](CN(C)Cc2ccc(C(=O)O)cc2)[C@@H](C)CN([C@@H](C)CO)C(=O)c2cc(NS(C)(=O)=O)ccc2O1`, with -4.29%; and `C[C@@H]1CCCCO[C@H](CN(C)Cc2ccc(C(F)(F)F)cc2)[C@H](C)CN([C@@H](C)CO)C(=O)c2cc(N(C)C)ccc2O1`, with 0.085%.
For `CO[C@H]1CN(C)C(=O)c2cc(NC(=O)c3cc(C)on3)ccc2OC[C@H](C)N(C(C)=O)C[C@H]1C` the value was 0.72%; for `Cc1ccc(S(=O)(=O)N[C@H]2CC[C@H](CC(=O)NCc3ccccc3F)O[C@@H]2CO)cc1`, -2.95%; for `CC(=O)N1CCN(CC(=O)Nc2ccc(C)c(F)c2)CC1`, -6.19%.
Then `Cc1ccc(-c2nc(COC(=O)c3c(C)noc3C)cs2)cc1`, with 76.6% (active).
Regarding `Cc1noc(C)c1NC(=O)N[C@@H]1C=C[C@@H](CC(=O)Nc2ccccc2)O[C@H]1CO`, the reporter increase was 1.58%.
For `Cc1ccc(S(=O)(=O)N(CC(=O)N/N=C/c2ccc(F)cc2)c2cccc3cccnc23)cc1` the value was 0.787%.
For `O=C(CN1CCOCC1)Nc1cccc([N+](=O)[O-])c1` the value was -2.52%.
For `O=C(/C(=C/c1cccc(Cl)c1)c1nc2ccccc2[nH]1)c1ccccc1` the value was 98.1% (active); for `COc1cccc(CNC(=O)C[C@@H]2CC[C@@H]3[C@H](COc4ccc(NC(C)=O)cc4C(=O)N3C)O2)c1`, -1.5%; for `O=C(C1CCC(=O)N(C2CC2)C1)N1CCN(c2ccc(Cl)cc2)CC1` (stereo not drawn), -7.88%.
On to `CC1CCCN(CC(=O)Nc2cc(Cl)ccc2Oc2ccccc2)C1` (stereo not drawn), for which the reporter increase is 0.159%.
Then `COc1ccc2c(CC(=O)Nc3nnc(C4CC4)s3)coc2c1`, with 4.79%; and `COc1ccc(C(=O)Nc2ccc(C3(C#N)CCCC3)cc2)cc1OC`, with 44% (active); and `Cn1c(SCC(=O)N2CCCC2)nnc1-c1ccc2c(c1)OCO2`, with 1.7%.
Then `CC(=O)c1cccc(NC(=O)Nc2ccc(C)cc2)c1`, with 42.2% (active); and `C[C@H](CO)N1C[C@H](C)[C@@H](CN(C)S(=O)(=O)c2ccc(Cl)cc2)Oc2ccc(NS(=O)(=O)c3cccs3)cc2CC1=O`, with 6.86%; and `C[C@@H](NC(=O)C[C@H]1C[C@H]2c3cc(NC(=O)Nc4ccccc4F)ccc3O[C@H]2[C@@H](CO)O1)c1ccccc1`, with 2.95%.
For `Cc1nc2ccc(NC(=O)c3cccc(S(=O)(=O)N4CCOCC4)c3)cc2s1` the value was 7.36%.
For `C=CCn1c(SCn2nnc3ccccc3c2=O)nnc1-c1ccc(Cl)cc1`, the reporter increase is -8.46%.
As for `COc1ccc(-c2cc(C(=O)N3CCN(c4ccc(F)cc4)CC3)no2)cc1`, the reporter increase is 5.86%.
Then `COc1cccc(C(=O)NNC(=O)c2cccc(F)c2)c1`, with 46.1% (active).
Then `O=C(c1cccnc1)N1C[C@H]2[C@@H](c3ccccc31)[C@H](CO)N2C(=O)C1CCCCC1`, with -4.74%; and `COc1cc(C(O)c2nc(-c3cccc(C(=O)O)c3)cs2)ccc1F` (stereo not drawn), with 4.68%; and `CN(C)CC(=O)Nc1ccc2c(c1)[C@H]1C[C@H](CC(=O)NCc3ccc4c(c3)OCO4)O[C@@H](CO)[C@H]1O2`, with 2.82%.
As to `COc1cccc(C2CC(c3ccccc3)=NN2S(=O)(=O)c2ccccc2)c1OC` (stereo not drawn), the reporter increase was -2.12%.
Then `O=C(C1CCC1)N1C[C@H]2[C@@H](c3ccccc31)[C@H](CO)N2C(=O)Nc1cccc(F)c1`, with -1.72%; and `O=C(Nc1cccc2ccccc12)c1onc2c1CCCC2`, with 68.2% (active).
Then `O=C(NCCCn1ccnc1)c1ccccc1F`, with -2.18%.
Then `COc1cccc(C#Cc2cnc3c(c2)C(=O)N([C@@H](C)CO)C[C@H](C)[C@H](CN(C)CC2CC2)O3)c1`, with -5.64%; and `CCC(=O)Nc1ccc2c(c1)C(=O)N(C)[C@@H]1CC[C@@H](CC(=O)Nc3cccc(OC)c3)O[C@@H]1CO2`, with -2.81%.
For `C[C@@H]1CN([C@@H](C)CO)C(=O)CCCn2cc(nn2)CO[C@@H]1CN(C)C(=O)c1ccncc1`, the reporter increase is -3.8%.
For the compound `COC(=O)c1sc(NC(=O)c2csc3c2CCCC3)nc1C`, the reporter increase was 52.4% (active).
As to `Cc1ccc(NC(=O)Cn2nnc(C(=O)NCc3ccco3)c2N)c(C)c1`, the reporter increase was 3.66%.
For `Cc1nn2c(=O)cc(COC(=O)c3ccc(NC(=O)C(C)(C)C)cc3)nc2s1` the value was 2.43%; for `C[C@@H]1CN([C@@H](C)CO)S(=O)(=O)c2ccc(C#C[C@@H](C)O)cc2O[C@@H]1CN(C)C(=O)Cc1ccccn1`, 1.02%; for `Cc1ccc(Nc2nc(C)cc(C)c2C(N)=O)cc1`, -0.241%.
On to `Cc1ccc(S(=O)(=O)NCC(=O)Nc2ccc3c(c2)OCCO3)cc1`, for which the reporter increase is -6.84%.
Then `CCCNC(=O)N1[C@H](CNC(C)=O)[C@@H](c2ccc(C3=CCCC3)cc2)[C@@H]1CO`, with 2.55%; and `COc1ccccc1S(=O)(=O)N[C@@H]1CC[C@@H](CCNC(=O)C2CCCCC2)O[C@@H]1CO`, with -1.9%; and `COc1ccccc1CNC(=O)C[C@@H]1C[C@H]2c3cc(NC(=O)CN(C)C)ccc3O[C@H]2[C@@H](CO)O1`, with 0.071%.
In the case of `CCC(=O)N1c2ccc(S(=O)(=O)CCC(=O)N3CCN(c4ccccc4)CC3)cc2CC1C` (stereo not drawn), the reporter increase was 29.9%.
For `Cc1cc(C(=O)NCCc2ccc(Cl)cc2)c(C)o1` the value was 55.1% (active); for `C/C=C/c1ccc([C@@H]2[C@H](CO)N(C(C)=O)[C@H]2CN(CC)C(=O)CN(C)C)cc1`, -4.39%.
